Experimental data as given in PubChem BioAssay (NCI).
About 83,000 compounds went through this panel and 20% of them were active in at least one assay; those are over-represented in the sample as a whole.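 Step 1: grow cells in 96-well plates. Step 2: add test compound at a single concentration. Step 3: incubate 48 h. Step 4: record percent growth.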 Unmarked numbers belong to inactive results. The source made the active and inactive calls. Rule for the calls: active = growth percent below 10; inactive = the rest.

Experiments:
Experiment in all cases: NCI-60 one-dose screen, 48 h (100 = growth as untreated, 0 = no growth, -100 = all killed)
Details in all cases: 10 µM unless noted
DU-145 prostate = tested on: DU-145 prostate
K-562 leukemia = tested on: K-562 leukemia
MALME-3M melanoma = tested on: MALME-3M melanoma
MDA-MB-231 breast = tested on: MDA-MB-231 breast
RXF 393 renal = tested on: RXF 393 renal
SF-268 CNS = tested on: SF-268 CNS
SF-295 CNS = tested on: SF-295 CNS
SF-539 CNS = tested on: SF-539 CNS
UACC-257 melanoma = tested on: UACC-257 melanoma
M14 melanoma = tested on: M14 melanoma

C/C(=N\Nc1ccccc1)c1ccc(NC2=CC(=O)c3ccccc3C2=O)cc1
growth (DU-145 prostate): 50.7%
growth (K-562 leukemia): 19.4%
growth (MALME-3M melanoma): -65% (active)
growth (MDA-MB-231 breast): 62.4%
growth (RXF 393 renal): 92.1%
growth (SF-268 CNS): 64.4%
growth (SF-295 CNS): 55.2%
growth (SF-539 CNS): 92.9%
growth (UACC-257 melanoma): 67.9%
growth (M14 melanoma): 26.3%

COc1ccc(CN2C(=O)OC(C)(COC(C)=O)C2=O)cc1 (stereo not given)
growth (DU-145 prostate): 107%
growth (K-562 leukemia): 94.5%
growth (MALME-3M melanoma): 102%
growth (MDA-MB-231 breast): 103%
growth (RXF 393 renal): 105%
growth (SF-268 CNS): 102%
growth (SF-295 CNS): 99.7%
growth (SF-539 CNS): 96%
growth (UACC-257 melanoma): 100%
growth (M14 melanoma): 105%

Oc1c(CN2CCC(N3CCOCC3)CC2)cc(Cc2cc(CN3CCC(N4CCOCC4)CC3)c(O)c3ncccc23)c2cccnc12
growth (DU-145 prostate): 34.5%
growth (K-562 leukemia): 11.1%
growth (MALME-3M melanoma): 56.1%
growth (MDA-MB-231 breast): 8.58% (active)
growth (RXF 393 renal): 53.5%
growth (SF-268 CNS): 25.5%
growth (SF-295 CNS): -21.1% (active)
growth (SF-539 CNS): 6.51% (active)
growth (UACC-257 melanoma): 64.5%
growth (M14 melanoma): 11.3%

CN(C)c1ccc(CNCCO)cc1
growth (DU-145 prostate): 105%
growth (K-562 leukemia): 97.9%
growth (MALME-3M melanoma): 103%
growth (MDA-MB-231 breast): 110%
growth (RXF 393 renal): 113%
growth (SF-268 CNS): 101%
growth (SF-295 CNS): 103%
growth (SF-539 CNS): 97.5%
growth (UACC-257 melanoma): 85.4%
growth (M14 melanoma): 96.7%

C[C@@H]1CN(c2cnc(C(=O)Nc3cc(F)cc4cccnc34)cn2)C[C@H](C)N1
growth (DU-145 prostate): 84.1%
growth (K-562 leukemia): 28.5%
growth (MALME-3M melanoma): 65.2%
growth (MDA-MB-231 breast): 37.7%
growth (RXF 393 renal): 39.8%
growth (SF-268 CNS): 88.1%
growth (SF-295 CNS): 101%
growth (SF-539 CNS): 94.7%
growth (UACC-257 melanoma): 41.4%
growth (M14 melanoma): 73.9%

CCN(CC)CCCC(Cc1ccccc1)Nc1c2ccc(Cl)cc2nc2ccc(OC)cc12 (stereo not given)
growth (DU-145 prostate): 62.3%
growth (K-562 leukemia): -39.2% (active)
growth (MALME-3M melanoma): -78.3% (active)
growth (MDA-MB-231 breast): -31.3% (active)
growth (RXF 393 renal): -51.7% (active)
growth (SF-268 CNS): 51.9%
growth (SF-295 CNS): -37.9% (active)
growth (SF-539 CNS): -87.5% (active)
growth (UACC-257 melanoma): -40.8% (active)
growth (M14 melanoma): -76.9% (active)

Nc1cccc(-c2ccc(COc3ccc(CC4SC(=O)NC4=O)cc3)cc2)c1 (stereo not given)
growth (DU-145 prostate): 83.2%
growth (K-562 leukemia): 21.6%
growth (MALME-3M melanoma): 42.5%
growth (MDA-MB-231 breast): 73.4%
growth (RXF 393 renal): 77.7%
growth (SF-268 CNS): 70.6%
growth (SF-295 CNS): 63.8%
growth (SF-539 CNS): 64.3%
growth (UACC-257 melanoma): 71%
growth (M14 melanoma): 36.5%

COC1C(O)CC(OC2CC(OC3CC(O[C@@H]4C(=O)c5c(cc6cc(OC7CC(OC8CC(O)C(O)C(C)O8)C(O)C(C)O7)c(C)c(O)c6c5O)CC4[C@H](OC)C(=O)O)OC(C)C3O)OC(C)C2O)OC1C (stereo not given in full)
growth (DU-145 prostate): 22.3%
growth (K-562 leukemia): 21.2%
growth (MALME-3M melanoma): 13.9%
growth (MDA-MB-231 breast): 48.4%
growth (RXF 393 renal): -45.7% (active)
growth (SF-268 CNS): 28.4%
growth (SF-295 CNS): 10.9%
growth (SF-539 CNS): 5.86% (active)
growth (UACC-257 melanoma): -8.56% (active)
growth (M14 melanoma): 35.4%

COC(=O)c1c2c(c[n+]([O-])c1C)C(=O)C=C(NCc1ccccc1)C2=O
growth (DU-145 prostate): -94.7% (active)
growth (K-562 leukemia): -29% (active)
growth (MALME-3M melanoma): -100% (active)
growth (MDA-MB-231 breast): -17.7% (active)
growth (RXF 393 renal): -94.1% (active)
growth (SF-268 CNS): -51.6% (active)
growth (SF-295 CNS): -93.7% (active)
growth (SF-539 CNS): -99% (active)
growth (UACC-257 melanoma): -92.2% (active)
growth (M14 melanoma): -92.2% (active)

CC1=C2[C@@H](CC1)[C@]1(C)O[C@@](C3CCNCC3)(C[C@H]1OC(=O)CO)[C@H]2OC(=O)/C=C/c1ccccc1
growth (DU-145 prostate): 101%
growth (K-562 leukemia): 62.9%
growth (MALME-3M melanoma): 81%
growth (MDA-MB-231 breast): 107%
growth (RXF 393 renal): 65.4%
growth (SF-268 CNS): 87.7%
growth (SF-295 CNS): 90.9%
growth (SF-539 CNS): 91.5%
growth (UACC-257 melanoma): 85%
growth (M14 melanoma): 83.6%

O=[N+]([O-])c1ccccc1Sc1ccccc1[N+](=O)[O-]
growth (DU-145 prostate): 104%
growth (K-562 leukemia): 97.5%
growth (MALME-3M melanoma): 92.4%
growth (MDA-MB-231 breast): 105%
growth (RXF 393 renal): 98.1%
growth (SF-268 CNS): 88%
growth (SF-295 CNS): 101%
growth (SF-539 CNS): 94.8%
growth (UACC-257 melanoma): 107%
growth (M14 melanoma): 100%

c1cc(OCCN2CCCCC2)ccc1CNc1ccc2nc(CCC3CCCCC3)[nH]c2c1
growth (DU-145 prostate): 59.9%
growth (K-562 leukemia): -1.42% (active)
growth (MALME-3M melanoma): -85.9% (active)
growth (MDA-MB-231 breast): 9.11% (active)
growth (RXF 393 renal): 11.9%
growth (SF-268 CNS): 57.6%
growth (SF-295 CNS): -38.6% (active)
growth (SF-539 CNS): -73.3% (active)
growth (UACC-257 melanoma): -75% (active)
growth (M14 melanoma): -75% (active)

Fc1ccc(/C=C/[C@@H]2C[C@@H](F)CCO2)cc1
growth (DU-145 prostate): 113%
growth (K-562 leukemia): 64.2%
growth (MALME-3M melanoma): 99.7%
growth (MDA-MB-231 breast): 98.2%
growth (RXF 393 renal): 96.4%
growth (SF-268 CNS): 104%
growth (SF-295 CNS): 94.8%
growth (SF-539 CNS): 103%
growth (UACC-257 melanoma): 93.9%
growth (M14 melanoma): 85.5%

ClC(Cl)c1nc(-c2ccccc2)n2nc(-c3ccccc3)cc2n1
growth (DU-145 prostate): -12% (active)
growth (K-562 leukemia): 31.2%
growth (MALME-3M melanoma): 55.9%
growth (MDA-MB-231 breast): 2.2% (active)
growth (RXF 393 renal): -68% (active)
growth (SF-268 CNS): 11.9%
growth (SF-295 CNS): -13.1% (active)
growth (SF-539 CNS): 0.564% (active)
growth (UACC-257 melanoma): 33.9%
growth (M14 melanoma): 32.3%

O=C(O)c1cn(C2CC2)c2cc(N3CCN(C(=O)N4CCOCC4)CC3)c(F)cc2c1=O
growth (DU-145 prostate): 115%
growth (K-562 leukemia): 114%
growth (MALME-3M melanoma): 88.6%
growth (MDA-MB-231 breast): 104%
growth (RXF 393 renal): 94.6%
growth (SF-268 CNS): 97.9%
growth (SF-295 CNS): 106%
growth (SF-539 CNS): 102%
growth (UACC-257 melanoma): 98%
growth (M14 melanoma): 102%

CC(O)Cc1c[nH]c(=O)[nH]c1=O (stereo not given)
growth (DU-145 prostate): 97.9%
growth (K-562 leukemia): 126%
growth (MALME-3M melanoma): 142%
growth (MDA-MB-231 breast): 112%
growth (RXF 393 renal): 192%
growth (SF-268 CNS): 90%
growth (SF-295 CNS): 112%
growth (SF-539 CNS): 110%
growth (UACC-257 melanoma): 92.7%
growth (M14 melanoma): 102%

COC(=O)Cn1c2c(c3c(OC)cccc31)C(=O)c1ccccc1-2
growth (DU-145 prostate): 104%
growth (K-562 leukemia): 91.7%
growth (MALME-3M melanoma): 95.5%
growth (MDA-MB-231 breast): 98.5%
growth (RXF 393 renal): 114%
growth (SF-268 CNS): 97%
growth (SF-295 CNS): 107%
growth (SF-539 CNS): 101%
growth (UACC-257 melanoma): 101%
growth (M14 melanoma): 103%

N#Cc1ccc(O)c(C2=NCC(c3ccc(-c4ccccc4)cc3)O2)c1 (stereo not given)
growth (DU-145 prostate): 30.5%
growth (K-562 leukemia): 7.82% (active)
growth (MALME-3M melanoma): 17.4%
growth (MDA-MB-231 breast): 25%
growth (RXF 393 renal): 42.2%
growth (SF-268 CNS): 19.7%
growth (SF-295 CNS): 19.4%
growth (SF-539 CNS): -9.06% (active)
growth (UACC-257 melanoma): 13.2%
growth (M14 melanoma): -16.6% (active)

COc1cc2c(c(OC)c1OC)C(=O)CC(c1cccc(C(=O)Nc3ccc(C#N)cc3)c1)O2 (stereo not given)
growth (DU-145 prostate): 88%
growth (K-562 leukemia): 42.2%
growth (MALME-3M melanoma): 96.9%
growth (MDA-MB-231 breast): 73.5%
growth (RXF 393 renal): 99.7%
growth (SF-268 CNS): 88.9%
growth (SF-295 CNS): 77%
growth (SF-539 CNS): 93%
growth (UACC-257 melanoma): 82.4%
growth (M14 melanoma): 72.1%

CN(C)CCCn1c2c(c3ccncc3c1=O)C(=O)c1ccccc1-2
growth (DU-145 prostate): -8.23% (active)
growth (K-562 leukemia): -61.6% (active)
growth (MALME-3M melanoma): -55.8% (active)
growth (MDA-MB-231 breast): 8.66% (active)
growth (RXF 393 renal): -15.7% (active)
growth (SF-268 CNS): -15.3% (active)
growth (SF-295 CNS): 1.81% (active)
growth (SF-539 CNS): -17% (active)
growth (UACC-257 melanoma): -30.3% (active)
growth (M14 melanoma): -36.5% (active)
